Inconclusive results are not listed. The source made the active and inactive calls. Unless noted, calls follow the shape of the dose curve; as a rule, active = well fitted curve in the direction sought with a large enough effect in the repeat runs; inconclusive = weak or mixed curves; inactive = no such curve, though single readings can be large; an effect the other way counts as inactive or inconclusive.
Legend:
[1] = qHTS assay for small molecule agonists of the p53 signaling pathway (AID 651631; calls by dose curve; also: nearly all actives have a fitted effect of over 15% in size)
Method in brief: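 HCT-116 cells carrying a beta-lactamase reporter under p53 response elements were dosed with compound for 16 h at 37 °C. LiveBLAzer B/G FRET substrate was then added for 2 h at room temperature, and fluorescence intensity was read to detect pathway agonism.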

[2] = qHTS assay for small molecules that induce genotoxicity in human embryonic kidney cells expressing luciferase-tagged ATAD5 (AID 651632); also: nearly all actives have a fitted effect of over 15% in size
Method in brief: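 Genotoxicity read-out via ATAD5-luciferase: HEK293T cells, 16 hr compound incubation at 37C, Amplite detection.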

[3] = qHTS assay for small molecule agonists of the p53 signaling pathway - cell viability (AID 651633; calls by dose curve;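 also: p53RE-bla HCT reporter cells with a stable beta-lactamase p53 reporter; series mostly up to about 83 µM; nearly all actives have a fitted effect of over 30% in size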)
Method in brief: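 Viability counter-read: CellTiter-Glo luminescence (30 min, room temperature) in the same p53RE-bla plates. These plates had been exposed to compounds for 16 h at 37 C.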

[4] = qHTS assay for small molecules that induce genotoxicity in human embryonic kidney cells expressing luciferase-tagged ATAD5 - cell viability (AID 651634; calls by dose curve; also: nearly all actives have a fitted effect of over 25% in size)
Method in brief: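 Live-cell protease activity (CellTiter-Fluor, fluorescence) indicates viability. HEK293T cells with luciferase-tagged ATAD5; 15.5 hr compound treatment at 37C.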

[5] = qHTS assay for small molecule disruptors of the mitochondrial membrane potential - cell viability (AID 720634; calls by dose curve;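 also: human HepG2 liver cancer cells; series mostly up to about 83 µM; nearly all actives have a fitted effect of over 20% in size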)
Method in brief: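 Human hepatoma HepG2 cells were treated for 1 hr with test chemicals, then given m-MPI dye and CellTiter-Glo. Cell viability reflects luminescence proportional to cellular ATP.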

[6] = qHTS assay to test for compound auto fluorescence at 535 nm (green) in HepG2 cells (AID 720675)
[7] = qHTS assay to test for compound auto fluorescence at 460 nm (blue) in HEK293 cells (AID 720678)
Method in brief: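 After cell attachment (4-5 hr, 37C), compounds were pinned onto HEK293 monolayers in 10% dialyzed FBS medium. The blue channel (405/460 nm) was read following overnight culture. Equivalency was calculated against triamterene.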

[8] = qHTS assay to test for compound auto fluorescence at 590 nm (red) in HEK293 cells (AID 720679)
Method in brief: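 Plates of HEK293 cells (10% dialyzed FBS) are treated with 23 nL compound or DMSO vehicle after a 4-5 hr attachment period, incubated overnight at 37C, and read for red fluorescence at 540/590nm.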

[9] = qHTS assay to test for compound auto fluorescence at 535 nm (green) in HEK293 cells (AID 720680)
[10] = qHTS assay to test for compound auto fluorescence at 590 nm (red) in HEK293 cell free culture (AID 720683)
Method in brief: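 Red-channel autofluorescence of compounds in culture medium (DMEM, 10% FBS), no cells, measured at 540/590 nm. Rose Bengal sodium is the reference fluorophore for equivalence.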

[11] = qHTS assay to test for compound auto fluorescence at 460 nm (blue) in HepG2 cell free culture (AID 720685)
Method in brief: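 Compound (23 nL) or DMSO pinned into cell-free MEM with 10% FBS; blue fluorescence read at 405/460 nm excitation/emission, expressed as auto-fluorescence equivalency to triamterene.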

[12] = qHTS assay to test for compound auto fluorescence at 535 nm (green) in HepG2 cell free culture (AID 720686)
[13] = qHTS assay to test for compound auto fluorescence at 460 nm (blue) in HepG2 cells (AID 720687)
Method in brief: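 Blue-channel autofluorescence (Ex/Em 405/460 nm, triamterene-equivalent) was measured after 1 hr compound exposure at 37 C, 5% CO2. Cells were HepG2, plated overnight at 37 C in MEM plus 10% FBS.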

[14] = molecular target: Glucocorticoid receptor (Homo sapiens) (UniProt P04150); test: qHTS assay to identify small molecule agonists of the glucocorticoid receptor (GR) signaling pathway (AID 720691; active = well fitted activation curve with a large enough effect in the signal ratio in the repeat runs, not every such curve was filed as active; the % refers to the signal ratio)
Sequence of Glucocorticoid receptor (Homo sapiens) (P04150 whole entry, looked up): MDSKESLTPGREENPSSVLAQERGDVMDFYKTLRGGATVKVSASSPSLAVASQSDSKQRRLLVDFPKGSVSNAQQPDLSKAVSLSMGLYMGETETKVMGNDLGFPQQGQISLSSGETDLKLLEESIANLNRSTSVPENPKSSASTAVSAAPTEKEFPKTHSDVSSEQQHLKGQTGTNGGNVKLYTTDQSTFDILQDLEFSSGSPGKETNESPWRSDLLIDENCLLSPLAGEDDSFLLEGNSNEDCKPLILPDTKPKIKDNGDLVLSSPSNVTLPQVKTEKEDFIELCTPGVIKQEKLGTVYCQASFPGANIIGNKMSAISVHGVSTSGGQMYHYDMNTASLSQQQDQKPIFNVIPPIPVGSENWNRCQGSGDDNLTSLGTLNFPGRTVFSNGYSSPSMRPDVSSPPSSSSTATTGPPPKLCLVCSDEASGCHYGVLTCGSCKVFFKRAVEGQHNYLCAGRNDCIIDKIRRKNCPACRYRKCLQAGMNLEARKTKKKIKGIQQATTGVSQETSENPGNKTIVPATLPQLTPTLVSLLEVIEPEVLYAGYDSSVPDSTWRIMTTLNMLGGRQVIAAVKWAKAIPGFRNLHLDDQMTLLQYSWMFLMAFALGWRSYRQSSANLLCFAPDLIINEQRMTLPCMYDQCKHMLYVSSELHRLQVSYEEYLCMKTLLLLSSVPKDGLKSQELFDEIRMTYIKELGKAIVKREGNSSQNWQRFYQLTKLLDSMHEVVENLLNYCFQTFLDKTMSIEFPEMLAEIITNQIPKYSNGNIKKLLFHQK
Method in brief: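 Beta-lactamase reporter activity, read as fluorescence intensity, was measured in GR-bla HeLa cells exposed to compounds for 18 h at 37 C and then loaded with LiveBLAzer B/G FRET substrate for 2 h at room temperature.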

[15] = molecular target: Glucocorticoid receptor (Homo sapiens) (UniProt P04150); test: qHTS assay to identify small molecule antagonists of the glucocorticoid receptor (GR) signaling pathway (AID 720692; active = well fitted inhibition curve with a large enough effect in the signal ratio in the repeat runs, not every such curve was filed as active; the % refers to the signal ratio)
Method in brief: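 Fluorescence from cleaved LiveBLAzer B/G FRET substrate reports GRE-driven beta-lactamase in HeLa cells; compounds are tested against 5 nM dexamethasone (final) over 18 h at 37 C, substrate incubation 2 h at room temperature.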

[16] = qHTS assay to test for compound auto fluorescence at 460 nm (blue) in HEK293 cell free culture (AID 720681)
Method in brief: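 Blue fluorescence (Ex 405/Em 460 nm, triamterene-equivalent) was read immediately after pin transfer of compound or DMSO into medium (DMEM, 10% FBS) without cells.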

[17] = qHTS assay to test for compound auto fluorescence at 535 nm (green) in HEK293 cell free culture (AID 720682)
Method in brief: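 Green-label autofluorescence (485 nm excitation, 535 nm emission) measured on compound added to cell-free culture medium (DMEM, 10% FBS). Output is expressed relative to fluorescein.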

[18] = qHTS assay to test for compound auto fluorescence at 590 nm (red) in HepG2 cell free culture (AID 720684)
Method in brief: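 Plate contents were MEM with 10% FBS plus test compound or DMSO, no cells. Fluorescence was recorded with 540 nm excitation and 590 nm emission.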

[19] = qHTS assay to test for compound auto fluorescence at 590 nm (red) in HepG2 cells (AID 720674)
Method in brief: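 1 hr compound incubation on HepG2 cells, 37 C, 5% CO2; plate read ex 540 nm / em 590 nm; intensities reported as Rose Bengal sodium equivalents.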

[20] = qHTS assay for small molecule disruptors of the mitochondrial membrane potential (AID 720635); also: potency is read from the fitted curve at half-maximal effect
Method in brief: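 Mitochondrial membrane potential tracked with Mito-MPS dye, red aggregates (ex 540/em 590 nm) against green monomers (ex 490/em 535 nm). Compound treatment 1 hr at 37C, dye 30 min in HepG2.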
% is scaled to controls: 0 for no effect and ±100 for the full control effect.

Cc1nnc2n1-c1sc(CCC(=O)N3CCOCC3)cc1C(c1ccccc1Cl)=NC2
inactive: Potency [1] | Potency [2] | Potency [3] | Potency [4] | Potency [5] | outcome [6] | outcome [7] | outcome [8] | outcome [9] | outcome [10] | outcome [11] | outcome [12] | outcome [13] | outcome [14] | Potency [15]

N#Cc1ccncc1
inactive: Potency [1] | Potency [2] | Potency [3] | Potency [4] | Potency [5] | outcome [6] | outcome [7] | outcome [8] | outcome [9] | outcome [16] | outcome [17] | outcome [10] | outcome [18] | outcome [11] | outcome [12] | outcome [13] | outcome [14] | Potency [15]

Cc1nc(N)nc(N)n1
inactive: Potency [1] | Potency [2] | Potency [3] | Potency [4] | Potency [5] | outcome [19] | outcome [6] | outcome [7] | outcome [8] | outcome [9] | outcome [16] | outcome [10] | outcome [18] | outcome [11] | outcome [12] | outcome [14]

ClCCOCOCCCl
inactive: Potency [1] | Potency [2] | Potency [3] | Potency [5] | Potency [20] | outcome [19] | outcome [6] | outcome [7] | outcome [8] | outcome [9] | outcome [16] | outcome [17] | outcome [10] | outcome [18] | outcome [12] | outcome [14] | Potency [15]

COP(N)(=S)Oc1ccccc1C(=O)OC(C)C (stereo not drawn)
inactive: Potency [1] | Potency [2] | Potency [3] | Potency [5] | outcome [19] | outcome [6] | outcome [7] | outcome [8] | outcome [9] | outcome [16] | outcome [17] | outcome [10] | outcome [18] | outcome [11] | outcome [12] | outcome [13] | outcome [14] | Potency [15]

O=CNC(N1CCN(C(NC=O)C(Cl)(Cl)Cl)CC1)C(Cl)(Cl)Cl (stereo not drawn)
inactive: Potency [1] | Potency [2] | Potency [3] | Potency [5] | outcome [19] | outcome [6] | outcome [7] | outcome [8] | outcome [16] | outcome [17] | outcome [10] | outcome [18] | outcome [11] | outcome [12] | outcome [14] | Potency [15]

C[C@@H]1CN(C2CCC(C#N)(c3ccc(F)cc3)CC2)CC[C@]1(C(=O)O)c1ccccc1 (stereo partly drawn)
inactive: Potency [1] | Potency [2] | Potency [4] | Potency [5] | Potency [20] | fluorescence, % of fluorescein control [6] -0.0057% [at 18.6 µM] | fluorescence, % of triamterene [7] 0.0981% [at 18.6 µM] | fluorescence, % of fluorescent control [8] 0.571% [at 18.6 µM] | fluorescence, % of fluorescent control [16] -0.0038% [at 18.6 µM] | activity change [17] -0.0185% [at 18.6 µM] | fluorescence, % of fluorescent control [10] 0.238% [at 18.6 µM] | fluorescence, % of Rose Bengal [18] -0.17% [at 18.6 µM] | fluorescence, % of fluorescent control [11] -0.0833% [at 18.6 µM] | fluorescence, % of fluorescein control [12] 0.0942% [at 18.6 µM] | outcome [14]

CCOP(=S)(OCC)Oc1nc(Cl)n(C(C)C)n1
inactive: Potency [1] | Potency [2] | Potency [4] | Potency [5] | Potency [20] | outcome [19] | outcome [6] | outcome [7] | outcome [8] | outcome [9] | outcome [16] | outcome [17] | outcome [10] | outcome [18] | outcome [11] | outcome [12] | outcome [13] | outcome [14] | Potency [15]

Cc1coc2c1CCC(C)C2 (stereo not drawn)
active: Potency [20] 25.1 µM
inactive: Potency [1] | Potency [2] | Potency [5] | outcome [19] | outcome [6] | outcome [7] | outcome [8] | outcome [9] | outcome [16] | outcome [17] | outcome [10] | outcome [18] | outcome [11] | outcome [12] | outcome [13] | outcome [14]

C=CC1CC=CCC1 (stereo not drawn)
inactive: Potency [1] | Potency [2] | Potency [4] | Potency [5] | outcome [6] | outcome [7] | outcome [8] | outcome [9] | outcome [17] | outcome [10] | outcome [18] | outcome [11] | outcome [12] | outcome [13] | outcome [14] | Potency [15]

CC(C)(C)C(=O)C(Oc1ccc(Cl)cc1)n1cncn1 (stereo not drawn)
inactive: Potency [1] | Potency [2] | Potency [3] | outcome [19] | outcome [6] | outcome [7] | outcome [8] | outcome [9] | outcome [10] | outcome [18] | outcome [11] | outcome [12] | outcome [13] | outcome [14] | Potency [15]

CCC(Cl)[N+](=O)[O-] (stereo not drawn)
inactive: Potency [1] | Potency [2] | Potency [4] | Potency [5] | Potency [20] | outcome [19] | outcome [6] | outcome [7] | outcome [8] | outcome [16] | outcome [17] | outcome [10] | outcome [12] | outcome [13] | outcome [14] | Potency [15]

CC1(C)CON(Cc2ccccc2Cl)C1=O
inactive: Potency [1] | Potency [2] | Potency [3] | Potency [5] | Potency [20] | outcome [6] | outcome [7] | outcome [8] | outcome [9] | outcome [16] | outcome [10] | outcome [18] | outcome [11] | outcome [12] | outcome [13]

From PubChem BioAssay (Tox21)
